In PubChem BioAssay (EPA / NIEHS) one finds AC50 and outcome data, which are given here for 38 compounds.

Inconclusive results are not listed. More than one record can exist for a structure, and the calls need not agree. The source made the active and inactive calls. Rule for the calls: active = hit-call score of the fitted dose curve at least 0.9, where 1 is the maximum; inconclusive = response in the unintended direction; inactive = score below 0.9.

Cellular tumor antigen p53 (Homo sapiens), sequence (P04637 whole entry, looked up): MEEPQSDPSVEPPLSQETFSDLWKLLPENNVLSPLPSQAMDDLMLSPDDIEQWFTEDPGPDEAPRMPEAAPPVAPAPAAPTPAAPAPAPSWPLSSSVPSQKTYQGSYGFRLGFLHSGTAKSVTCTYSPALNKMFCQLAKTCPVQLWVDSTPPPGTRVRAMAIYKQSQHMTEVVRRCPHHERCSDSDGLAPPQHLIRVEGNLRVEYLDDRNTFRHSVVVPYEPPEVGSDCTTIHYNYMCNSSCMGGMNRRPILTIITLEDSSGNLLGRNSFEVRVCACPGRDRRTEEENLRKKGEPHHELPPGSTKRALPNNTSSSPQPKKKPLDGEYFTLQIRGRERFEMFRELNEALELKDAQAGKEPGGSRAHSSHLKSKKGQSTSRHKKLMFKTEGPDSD

System in the first experiment: not listed separately
The experiment can be described thus: TOX21_p53_BLA_p5_viability: Viability Assessment in the Tox21 HCT-116 p53 Agonism Beta-lactamase Assay, Phase 5 (AID 2283600). The gist of the method:
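Cells were plated at 4000/well, rested 5 h at 37C, then given compounds in DMSO (217-fold dilution) for 16 h at 37C, 5% CO2. Following the CCF4-AM beta-lactamase read, CellTiter-Glo was added and luminescence was read after 30 min at room temperature.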
Consider `Fc1ccc(C(OCCN2CCN(CCCc3ccccc3)CC2)c2ccc(F)cc2)cc1`, for which the AC50 was 38.4 µM (active).
Take `C[C@@H](Cc1ccccc1)NCCC(c1ccccc1)c1ccccc1`: the outcome was inactive.
On to `CCCCc1c(C)nc(NCC)[nH]c1=O`, for which the result was inactive.
`NNC(=O)c1ccccc1`: the result was inactive.
`CC(C)c1ccc(NC(=O)N(C)C)cc1`: the call was inactive.
For the compound `C[C@@H]1O[C@@H](O[C@@H]2C=C3CC[C@@H]4[C@H](CC[C@]5(C)[C@@H](c6ccc(=O)oc6)CC[C@]45O)[C@@]3(C)CC2)[C@H](O)[C@H](O)[C@H]1O`, the AC50 was 0.0108 µM (active).
Take `CC(C)C[C@H]1C(=O)N2CCC[C@H]2[C@]2(O)O[C@](NC(=O)[C@@H]3C[C@@H]4c5cccc6[nH]cc(c56)C[C@H]4N(C)C3)(C(C)C)C(=O)N12`: the call was inactive.
For `N#CC(C#N)=C(C#N)C#N`, the call was inactive.
For the compound `Cc1nnc2n1-c1sc(CCC(=O)N3CCOCC3)cc1C(c1ccccc1Cl)=NC2`, the compound was classed as inactive.
`C[C@H]1CC[C@]2(NC1)O[C@H]1C[C@H]3[C@@H]4CC[C@H]5C[C@@H](O)CC[C@]5(C)[C@H]4CC[C@]3(C)[C@H]1[C@@H]2C`: the call was inactive.
On to `N#C/C(N)=C(/N)C#N`, for which the outcome was inactive.
As for `CNC(C)Cc1ccccc1OC` (stereo unspecified), the compound was called inactive.
As for `NC(=O)CS(=O)C(c1ccccc1)c1ccccc1` (stereo unspecified), the compound was called inactive.
On to `COc1ccc(OC)c([C@@H](O)[C@H](C)N)c1`, for which the outcome was inactive.
In the case of `CCCN(CC1CC1)c1c([N+](=O)[O-])cc(C(F)(F)F)cc1[N+](=O)[O-]`, the result was inactive.
In the case of `ClCc1ccccc1`, the result was inactive.
For the compound `CC1NCCOC1c1ccccc1` (stereo unspecified), the compound was classed as inactive.
With `CC(Cc1ccccc1)NCc1ccccc1Cl` (stereo unspecified), the compound was classed as inactive.
Turning to `COC(C)(C)CCCC(C)C/C=C/C(C)=C/C(=O)OC(C)C` (stereo unspecified), the compound was classed as inactive.
On to `CCC1(c2ccccc2)C(=O)NC(=O)N(C(=O)c2ccccc2)C1=O` (stereo unspecified), for which the result was inactive.
As to `Brc1ccc(Oc2cc(Br)c(Br)cc2Br)c(Br)c1`, the compound was called inactive.
Still for that read-out and setting: the same measure for `c1ccc(C2(N3CCCC3)CCCCC2)cc1`: “inactive”; for `N#CCc1ccccc1`: “inactive”; for `F/C(COc1ccc2c(c1)[nH]c1ccccc12)=C1/CN2CCC1CC2`: “inactive”.
As for `O=C(CCl)C(Cl)Cl`, the result was inactive.
For the compound `O=C(N/N=C/c1ccc([N+](=O)[O-])o1)c1cc([N+](=O)[O-])cc([N+](=O)[O-])c1O`, the compound was classed as inactive.
As for `CO[C@H]1[C@@H](O)C[C@H](O[C@H]2[C@@H](O)C[C@H](O[C@H]3[C@@H](O)C[C@H](O[C@H]4CC[C@@]5(C)[C@H](CC[C@@H]6[C@@H]5C[C@@H](O)[C@]5(C)[C@@H](C7=CC(=O)OC7)CC[C@]65O)C4)O[C@@H]3C)O[C@@H]2C)O[C@@H]1C`, the AC50 is 0.0836 µM (active).
Consider `O=C(O)c1nn(Cc2ccc(Cl)cc2Cl)c2ccccc12`, for which the outcome was inactive.
Turning to `C=CC(C)=O`, the compound was classed as inactive.
On the same count and under the same terms, for `O=CC=Cc1ccccc1` the value was “inactive”; for `COc1ccc2c(c1OC)C(=O)O[C@@H]2[C@H]1c2cc3c(cc2CCN1C)OCO3`, “inactive”.
For `CC(=O)O[C@H]1C[C@H](O[C@H]2[C@@H](O)C[C@H](O[C@H]3[C@@H](O)C[C@H](OC4CC[C@@]5(C)[C@H](CC[C@@H]6[C@@H]5CC[C@]5(C)[C@@H](C7=CC(=O)OC7)CC[C@]65O)C4)O[C@@H]3C)O[C@@H]2C)O[C@H](C)[C@H]1O[C@@H]1O[C@H](CO)[C@@H](O)[C@H](O)[C@H]1O` (stereo partly specified), the AC50 is 0.0749 µM (active).
As for `CSCCCN=C=S`, the call was inactive.
With `C[C@]12CC[C@H]3[C@@H](CCC4=CC(=O)CC[C@@]43C)[C@@H]1CC[C@@H]2OC(=O)CCc1ccccc1`, the compound was classed as inactive.

The target of the next experiment is Cellular tumor antigen p53 (Homo sapiens) (UniProt P04637). As to the kind of experiment: TOX21_p53_BLA_p4_ratio: Tox21 HCT-116 p53 Agonism Beta-lactamase Assay, Ratio, Phase 4 (AID 2283601). The gist of the method:
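Signal is the blue/green (460nm/530nm) ratio of cleaved versus uncleaved CCF4-AM substrate, read after 2 h substrate loading. Cells were HCT116 carrying the p53-responsive beta-lactamase reporter, dosed 16 h at 37C, 5% CO2; CellTiter-Glo measured in parallel.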
In the case of `Fc1ccc(C(OCCN2CCN(CCCc3ccccc3)CC2)c2ccc(F)cc2)cc1`, the AC50 is 39 µM (active).
For `C[C@@H](Cc1ccccc1)NCCC(c1ccccc1)c1ccccc1`, the outcome was inactive.
On to `NNC(=O)c1ccccc1`, for which the result was inactive.
Take `CC(C)c1ccc(NC(=O)N(C)C)cc1`: the result was inactive.
In the case of `C[C@@H]1O[C@@H](O[C@@H]2C=C3CC[C@@H]4[C@H](CC[C@]5(C)[C@@H](c6ccc(=O)oc6)CC[C@]45O)[C@@]3(C)CC2)[C@H](O)[C@H](O)[C@H]1O`, the result was inactive.
On to `CC(C)C[C@H]1C(=O)N2CCC[C@H]2[C@]2(O)O[C@](NC(=O)[C@@H]3C[C@@H]4c5cccc6[nH]cc(c56)C[C@H]4N(C)C3)(C(C)C)C(=O)N12`, for which the result was inactive.
Regarding `N#C/C(N)=C(/N)C#N`, the result was inactive.
Take `COc1ccc(OC)c([C@@H](O)[C@H](C)N)c1`: the result was inactive.
In the case of `CC1(C)C(/C=C(\Cl)C(F)(F)F)C1C(=O)OC(C#N)c1cccc(Oc2ccccc2)c1` (stereo unspecified), the outcome was inactive.
As to `CC1NCCOC1c1ccccc1` (stereo unspecified), the result was inactive.
Take `CC(Cc1ccccc1)NCc1ccccc1Cl` (stereo unspecified): the result was inactive.
For the compound `COC(C)(C)CCCC(C)C/C=C/C(C)=C/C(=O)OC(C)C` (stereo unspecified), the result was inactive.
For the compound `CCC1(c2ccccc2)C(=O)NC(=O)N(C(=O)c2ccccc2)C1=O` (stereo unspecified), the outcome was inactive.
In the case of `O=[N+]([O-])O[C@H]1CO[C@H]2[C@@H]1OC[C@H]2O[N+](=O)[O-]`, the outcome was inactive.
The same measure, in the same setting: for `Brc1ccc(Oc2cc(Br)c(Br)cc2Br)c(Br)c1` the value was “inactive”; for `N#CCc1ccccc1`, “inactive”; for `F/C(COc1ccc2c(c1)[nH]c1ccccc12)=C1/CN2CCC1CC2`, “inactive”.
As to `O=C(CCl)C(Cl)Cl`, the AC50 was 26.1 µM (active).
Consider `O=C(N/N=C/c1ccc([N+](=O)[O-])o1)c1cc([N+](=O)[O-])cc([N+](=O)[O-])c1O`, for which the outcome was inactive.
As for `O=C(OCCN1CCCCC1)C(O)(c1ccccc1)c1ccccc1`, the outcome was inactive.
Same read-out and setting: the same measure for `CO[C@H]1[C@@H](O)C[C@H](O[C@H]2[C@@H](O)C[C@H](O[C@H]3[C@@H](O)C[C@H](O[C@H]4CC[C@@]5(C)[C@H](CC[C@@H]6[C@@H]5C[C@@H](O)[C@]5(C)[C@@H](C7=CC(=O)OC7)CC[C@]65O)C4)O[C@@H]3C)O[C@@H]2C)O[C@@H]1C`: “inactive”; for `CCOS(C)(=O)=O`: “inactive”.
Regarding `O=C(O)c1nn(Cc2ccc(Cl)cc2Cl)c2ccccc12`, the AC50 is 81.2 µM (active) and the outcome was inactive.
Regarding `C=CC(C)=O`, the outcome was inactive.
On the same count and under the same terms, for `O=CC=Cc1ccccc1` the value was “inactive”; for `COc1ccc2c(c1OC)C(=O)O[C@@H]2[C@H]1c2cc3c(cc2CCN1C)OCO3`, “inactive”.

As usually defined, the AC50 is the concentration at which the activity in the assay is half-maximal.
